Activity calls are given as the source filed them. No stated cut-off is given here; in the data, active means nuclear beta-catenin stimulation mostly above about 4.2% (no sharp cut-off); inactive means mostly below about 10%.
Experiment: stimulators of nuclear beta-catenin in C2C12, primary screen, imaging, WNT3A-conditioned medium, mouse C2C12, NPC library (AID 1117326); further: reference of the scale not given here
Conditions: at 10 µM, stronger effect = higher value

Row | Compound | nuclear beta-catenin stimulation
1 | NS(=O)(=O)c1cc(-c2nn[nH]n2)c(NCc2cccs2)cc1Cl | -3% (inactive)
2 | CCCCNC(=O)NS(=O)(=O)c1ccc(N)cc1 | 1.6% (inactive)
3 | CCCC(CCC)C(N)=O | -0.9% (inactive)
4 | COc1ccc(CC2c3cc(OC)c(OC)cc3CCN2CCC(=O)OCCCCCOC(=O)CCN2CCc3cc(OC)c(OC)cc3C2Cc2ccc(OC)c(OC)c2)cc1OC (centres undefined) | -1.1% (inactive)
5 | CC1(C)OC(=O)Nc2ccc(Br)cc21 | 3% (inactive)
6 | COC(=O)C1=C(C)NC(COC(N)=O)=C(C(=O)OC(C)C)C1c1cccc(Cl)c1Cl (centres undefined) | 35.5% (inactive)
7 | CCO[C@@H]1O[C@H](C(COCc2ccccc2)OCc2ccccc2)[C@H](OCc2ccccc2)[C@H]1O (some centres undefined) | -1.3% (inactive)
8 | Oc1cn2c(n1)Nc1ccc(Cl)c(Cl)c1C2 | 0.1% (inactive)
9 | NC(=Nc1ccccc1)Nc1ccccc1 | 0.2% (inactive)
10 | CCOC(=O)OCC/C(SC(=O)OCC)=C(\C)N(C=O)Cc1cnc(C)nc1N | 1.8% (inactive)
11 | CC(C)C(=O)Nc1cccc(C(F)(F)F)c1 | 1% (inactive)
12 | C/C(=C(\CCO)SS/C(CCO)=C(\C)N(C=O)Cc1cnc(C)nc1N)N(C=O)Cc1cnc(C)nc1N | 0.2% (inactive)
13 | COc1cc(C(=S)N2CCOCC2)cc(OC)c1OC | -0.6% (inactive)
14 | CC(C)(C)c1cc(C=O)cc(C(C)(C)C)c1O | 2% (inactive)
15 | O=c1[nH]c(=O)n([C@H]2O[C@H](CO)[C@@H](O)[C@@H]2O)cc1/C=C\Br | 0.8% (inactive)
16 | Cc1c(F)cc2c(=O)c(C(=O)O)cn3c2c1CCC3C (centres undefined) | 1.9% (inactive)
17 | CC(=O)Oc1ccc(C2(c3ccc(OC(C)=O)cc3)Oc3ccccc3NC2=O)cc1 | 54.6% (active)
18 | COc1ccnc2c1CCCCC2S(=O)c1nc2ccccc2[nH]1 (centres undefined) | -0.3% (inactive)
19 | CCN(CC)C(=O)C1CN2CCc3cc(OC)c(OC)cc3C2CC1OC(C)=O (centres undefined) | -1.5% (inactive)
20 | CCOC(=O)Cn1cccc1-c1nc(-c2ccc(OC)cc2)c(-c2ccc(OC)cc2)s1 | -0.6% (inactive)

Row | Compound | nuclear beta-catenin stimulation
21 | N#C/C(=C1/SC[C@@H](c2ccc(Cl)cc2Cl)S1)n1ccnc1 | 0.7% (inactive)
22 | NC(=O)COCCN1CCN(C(c2ccccc2)c2ccc(Cl)cc2)CC1 (centres undefined) | -0.4% (inactive)
23 | O=C(CCCN1CCN(c2ccc(F)cc2)CC1)NC1c2ccccc2CSc2ccccc21 (centres undefined) | 1.8% (inactive)
24 | Cc1ccc(C(=O)C(=O)O)cc1C | 1% (inactive)
25 | CN1[C@@H]2CC[C@H]1CC(NC(=O)n1c(=O)[nH]c3ccccc31)C2 (some centres undefined) | 1.7% (inactive)
26 | CCOc1cc(OCC)c(C(=O)CCC(=O)O)cc1OCC | -1.4% (inactive)
27 | Cc1cc(NS(=O)(=O)c2ccc(N)cc2)nc(C)n1 | 0.1% (inactive)
28 | c1ccc2c(c1)CCc1ccccc1N2 | 0.8% (inactive)
29 | CCOC(=O)C(=O)CCc1ccccc1 | 0.7% (inactive)
30 | O=C(O)Cc1ccc2c(c1)C(=O)c1ccccc1CO2 | 0.5% (inactive)
31 | CN[C@H](CC(C)C)C(=O)N[C@H]1C(=O)N[C@@H](CC(N)=O)C(=O)N[C@H]2C(=O)N[C@H]3C(=O)N[C@H](C(=O)N[C@H](C(=O)O)c4cc(O)cc(O)c4-c4cc3ccc4O)[C@H](O)c3ccc(c(Cl)c3)Oc3cc2cc(c3O[C@@H]2OC(CO)[C@@H](O)[C@H](O)[C@@H]2O[C@H]2C[C@](C)(N)[C@H](O)[C@H](C)O2)Oc2ccc(cc2Cl)[C@H]1O (some centres undefined) | -0.7% (inactive)
32 | Oc1cccc(-c2c3nc(c(-c4cccc(O)c4)c4ccc([nH]4)c(-c4cccc(O)c4)c4nc(c(-c5cccc(O)c5)c5ccc2[nH]5)CC4)C=C3)c1 | 24.3% (inactive)
33 | CCC(CN)=C(c1ccccc1)c1ccccc1 | -0.1% (inactive)
34 | CC(C)=CCC/C(C)=C/CC/C(C)=C/C(=O)OCC(=O)[C@@]1(O)CC[C@H]2[C@@H]3CCC4=CC(=O)C=C[C@]4(C)[C@H]3[C@@H](O)C[C@@]21C | -1% (inactive)
35 | NNc1nnc(NN)c2ccccc12 | 3.3% (inactive)
36 | COc1cccc(CCc2ccccc2OCC(CN(C)C)OC(=O)CCC(=O)O)c1 (centres undefined) | -0.6% (inactive)
37 | CC(C)(Oc1ccc(Cl)cc1)C(=O)OCCCOC(=O)C(C)(C)Oc1ccc(Cl)cc1 | 0.7% (inactive)
38 | C/C=C/c1ccc(O)c(OC)c1 | 9.7% (inactive)
39 | Cc1ccccc1C(=O)Nc1ccc(C(=O)N2CCCC(N(C)C)c3ccccc32)cc1 (centres undefined) | 58.3% (active)

— PubChem BioAssay
